Sampled rows, rich in hits. Any-hit rate of the full collection: about 5.1%.
TSHR ag: TSH receptor (human) agonism. HEK293-CNG-TSHR cells (CNG channel as cAMP sensor), membrane potential dye, cAMP. Potency, µM (doses to about 57.1 µM), inactives show at the top dose activation, usual class: activators. 0.48% of 73,000 active. AID 926; active = well fitted activation curve with a large enough effect in the main read-out, with a control signal flat, not every such curve was filed as active; inconclusive = small, poorly fitted or top-dose-only effect, or a change in a side signal; inactive = no such curve, though single readings can be large or run the other way; % of control where 0% means no effect;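 note: the control signal comes from parental cells without the receptor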
Target sequence (P16473 whole entry, looked up): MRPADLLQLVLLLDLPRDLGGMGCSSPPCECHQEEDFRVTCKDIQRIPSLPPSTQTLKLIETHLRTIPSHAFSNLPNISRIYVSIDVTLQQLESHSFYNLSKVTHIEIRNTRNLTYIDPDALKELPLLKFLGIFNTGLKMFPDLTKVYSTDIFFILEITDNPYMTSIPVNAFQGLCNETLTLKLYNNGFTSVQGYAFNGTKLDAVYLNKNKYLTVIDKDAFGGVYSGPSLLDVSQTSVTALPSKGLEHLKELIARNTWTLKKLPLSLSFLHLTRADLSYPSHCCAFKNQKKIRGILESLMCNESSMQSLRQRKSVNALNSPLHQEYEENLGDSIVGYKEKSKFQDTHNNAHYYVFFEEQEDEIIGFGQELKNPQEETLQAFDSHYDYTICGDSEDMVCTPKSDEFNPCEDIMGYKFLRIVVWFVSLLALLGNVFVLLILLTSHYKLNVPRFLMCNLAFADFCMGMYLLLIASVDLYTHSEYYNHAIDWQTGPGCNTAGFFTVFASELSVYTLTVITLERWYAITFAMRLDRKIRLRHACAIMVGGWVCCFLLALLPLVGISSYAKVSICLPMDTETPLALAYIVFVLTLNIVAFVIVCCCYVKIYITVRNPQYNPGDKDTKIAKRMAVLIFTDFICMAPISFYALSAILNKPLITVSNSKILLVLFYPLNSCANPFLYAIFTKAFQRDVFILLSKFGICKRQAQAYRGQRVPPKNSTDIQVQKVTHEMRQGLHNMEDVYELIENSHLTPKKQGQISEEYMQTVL
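HEK 293 cells stably expressing TSHR and a modified CNG channel, with CNG-only parental cells as counterscreen, were preloaded 60 min at room temperature with membrane potential dye containing 100 uM RO 20-1724. Compound exposure was 30 min, and depolarization was read as fluorescence at 590 nm.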
HEK293 cAMP cs: raises cAMP in parental HEK293 cells, TSHR agonist counter-screen. parental HEK293 CNG cAMP sensor, membrane potential fluorescence. Potency, µM (series often up to 57.1 µM), for inactives: at the top dose activation, most hits filed as activators. 2.5% of 73,000 active. AID 938; note: % of control where 0% means no effect; nearly all actives have a fitted effect of over 55% in size
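Parental HEK 293 cells stably expressing a cAMP-gated CNG channel were loaded with membrane potential dye containing 100 uM RO 20-1724 for 60 min. Compound added for 30 min; depolarization read as fluorescence intensity at 590 nm.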
DNA Pol III inh: inhibitors of bacterial DNA polymerase III holoenzyme; reconstituted DNA polymerase III holoenzyme replication, biochemical; Potency, µM (highest dose often 57.1 µM), without a hit: at the highest dose activity change, negative = inhibition; 0.25% of 71,000 active; AID 603; note: % is set by controls: 0 for no effect and ±100 for the full control effect
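Reconstituted *E. coli* holoenzyme (0.35 nM Pol III, 1 nM beta, 154 nM SSB, 2 nM primase) was preincubated with compound for 15 min at RT. Synthesis on 1.4 nM ssM13Gori ran 35 min, then was stopped with PicoGreen/EDTA and read as dsDNA fluorescence.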
Tau fil binding: binds recombinant human tau filaments | Potency, µM (series often up to 57.1 µM), for the others: at the top dose activity change, negative = inhibition | P10636 | 2% of 71,000 active | recombinant tau filaments, thioflavin S fluorescence, 15 h; filaments grown with octadecylsulfate alongside compound | AID 596;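 note: % is set by controls: 0 for no effect and ±100 for the full control effect; actives lower thioflavin S fluorescence by blocking filaments or displacing dye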
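Thioflavine S fluorescence (ex 450, em 510 nm) reports filaments formed from 1 uM human tau plus 30 uM ODS over 15 h at 37 C (10 mM HEPES pH 7.4, 100 mM NaCl, 5 mM DTT); compounds displacing dye or blocking filaments lower signal.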
Hsp90 Hop PPI: changes Hsp90-Hop TPR2A binding signal, up or down; Potency, µM (titrated, usually from 57 µM), for the others: at the top dose activity change, negative = inhibition; AID 595; AlphaScreen TPR2A-His6 binding biotin-Hsp90 C-terminal peptide; 0.44% of 71,000 active; active = well fitted curve in either direction with a large enough effect; inconclusive = small, poorly fitted or top-dose-only effect, or another doubt; note: % is set by controls: 0 for no effect and ±100 for the full control effect
* hit, by the source's call; i = inactive; ? = inconclusive; / = no result given; ! = not active in a repeat; [ ] = remark or other dose. Unless noted, calls come from the whole dose curve; as a rule, active = well fitted curve in the direction sought with a large enough effect; inconclusive = small, poorly fitted or top-dose-only effect, or another doubt; inactive = no such curve, though single readings can be large; an effect the other way counts as inactive or inconclusive. Potency is the fitted concentration of half-maximal effect.

SMILES | TSHR ag | HEK293 cAMP cs | DNA Pol III inh | Tau fil binding | Hsp90 Hop PPI
COc1ccccc1N=c1oc2c(OC)cccc2cc1C(=O)NCc1ccco1 | ? | ? | 0% | 2.5µM* | -3%
O=[N+]([O-])c1ccc2c(N=Nc3ccc4ccccc4c3O)c(O)cc(S(=O)(=O)O)c2c1 | ? | ? | -19%[11.4 µM] | 3.2µM* | ?
CN(Cc1cccc2ccccc12)Cc1cccc2ccccc12 | 12%[11.4 µM] | 17%[11.4 µM] | -13%[11.4 µM] | -6%[11.4 µM] | 10%[11 µM]
CCN(Cc1ccccc1)C(c1ccccn1)c1nnnn1C(C)(C)CC (stereo not drawn) | ? | 5µM* | -10% | -5% | 5%
O=c1c2cc(Cl)ccc2oc2nc3n(c(=O)c12)CCCS3 | -2% | -2% | 0% | 13µM* | 0%
CCc1ccc(N2CC(C(=O)Nc3ccccc3F)CC2=O)cc1 (stereo not drawn) | 7% | 6% | / | / | /
O=C(c1ccc(Cl)s1)N1CCc2ccccc21 | 16µM* | 27% | -4% | 8% | 12%
CCC1CCc2c(sc3ncnc(N4CCOCC4)c23)C1 (stereo not drawn) | ? | 32µM* | -5% | 45% | 3%
CC1Cn2c(nnc2-c2cccc(Cl)c2)S1 (stereo not drawn) | 6% | 8% | -3% | 1% | -1%
O=c1[nH]n(-c2cccc3cccnc23)c(=O)c2ccccc12 | -21% | -7% | -4% | 6% | -4%
Cc1cc(-c2nnc(-c3ccccc3)c(-c3ccccc3)n2)c(C)o1 | 0%[11.4 µM] | 9% | -2% | 16µM* | -21%
CCOC(=O)CN(C(=O)Cn1nnc2ccccc21)C(C(=O)NCCOC)c1ccccc1 (stereo not drawn) | -1% | 7% | -1% | -8% | 0%
COc1ccccc1-c1nccc(NCc2cnc(C)cn2)n1 | 5% | 10% | -6% | 4% | -8%
Clc1ccccc1-c1nnc2sc(C3COc4ccccc4O3)nn12 (stereo not drawn) | 19% | 25% | -2% | 8% | -1%
Cc1ccc(C2=C(Cl)C(=O)C(c3ccc(C)cc3)=C(Cl)C2=O)cc1 | 2%[11.4 µM] | 3%[11.4 µM] | -16%[11.4 µM] | -2%[11.4 µM] | -3%[11 µM]
CC(=O)Nc1cccc(NC(=O)c2c(-c3c(Cl)cccc3Cl)noc2C)c1 | 2µM* | -12%[11.4 µM] | -12%[11.4 µM] | 5%[11.4 µM] | -5%[11 µM]
CCOC(=O)c1sc(NC(=O)CSc2nnnn2-c2ccc(C)cc2C)nc1C | ? | 25µM* | -3% | -5% | -6%
Clc1ccc(-c2ccc(-c3nn4c(-c5ccco5)nnc4s3)o2)cc1 | ? | ? | -11% | 25µM* | -17%
Nc1ncnc2c1ncn2[C@@H]1O[C@@H](CO)[C@H](O)[C@@H]1O | ? | 25µM* | -6% | -8% | -7%
COc1ccccc1CNc1cc(-c2cccc(NS(C)(=O)=O)c2)ncn1 | 13% | -5% | -1% | 2% | 0%
CC(C)Oc1cc(O)c2c(c1)OCC=C2CCC(=O)O | 5%[11.4 µM] | 5%[11.4 µM] | -7%[11.4 µM] | 8%[11.4 µM] | -3%[11 µM]
COCCn1c(=O)c(-c2ccc(OC)cc2)nc2cnc(Oc3ccc(OC)cc3)nc21 | ? | ? | -9% | -10% | -9%
Cc1ccc(-c2oc3ccccc3c(=O)c2O)cc1 | / | 21% | -4% | 50% | 1%
Cc1c2c(nc3c(C)cccc13)OC(C)C2 (stereo not drawn) | ? | 25µM* | -1% | -2% | 0%
CCCn1c(N2CCN(C(=O)N3CCCCC3)CC2)nc2ccccc21 | 1% | 17% | -4% | -13% | -2%
SMILES | TSHR ag | HEK293 cAMP cs | DNA Pol III inh | Tau fil binding | Hsp90 Hop PPI
Cn1c(NCCCO)nc2c(c1=O)C1(CCCCC1)Cc1ccccc1-2 | -8% | -3% | 3% | -2% | -2%
CN1CC(=O)N/C1=N\C(=O)Nc1ccc2c(c1)N(C)C(=O)CS2 | 2% | -10% | -1% | -9% | -11%
CN=C(NC#N)Nc1ccc(C2=NNC(=O)C[C@@H]2C)cc1 | / | 6% | -4% | 40µM*! | 1%
CO[C@H]1COC(=O)CCC[C@@H](C)[C@H](OC)COC(=O)[C@H]2CCCN2C(=O)C/C=C\[C@@H]1C | -9%[11.4 µM] | 4%[11.4 µM] | / | / | /
Cn1c(=O)c2c(nc(CN3CCN(c4cccc(Cl)c4)CC3)n2CCc2ccccc2)n(C)c1=O | ? | 7.9µM* | -3% | 95% | -11%
CN(Cc1ccco1)c1ncnc2ccc(-c3cccnc3)cc12 | 2% | 12% | -3% | -1% | -6%
CC(C)[C@H](NC(=O)OC(C)(C)C)[C@@H](O)CC(=O)C(C)(C)C | -5%[11.4 µM] | -1%[11.4 µM] | / | / | /
CN=CC1=C(O)c2ccccc2C1=O | ? | ? | -3% | -7% | -3%
COC(=O)c1ccc(/C=N/n2cnnc2)cc1 | 6% | 7% | -2% | 0% | -5%
O=C(O)c1c(Cl)c(Cl)c(Cl)c(Cl)c1C(=O)Nc1ccc2cn[nH]c2c1 | -6%[11.4 µM] | 4%[11.4 µM] | -6%[11.4 µM] | 5%[11.4 µM] | -3%[11 µM]
O=c1n(-c2ccccc2)c(=O)n2n1CC[C@H]1/C(=N\OCc3ccccc3)[C@H]3O[C@@H]3[C@@H](O)[C@@H]12 | -5%[11.4 µM] | 2%[11.4 µM] | / | / | /
COc1ccc(-n2c(C)cc(C(=O)CSc3nnc(-c4ccoc4C)n3C)c2C)cc1 | ? | 32µM* | 4% | -6% | -15%
Clc1ccc(OCc2nn3c(-c4ccco4)nnc3s2)c(Cl)c1 | ? | 32µM* | 6% | 10% | -2%
Cc1nn(-c2ccccc2)c2sc(C(=O)N3CCCCC3)cc12 | 28% | 24% | -1% | 18% | 3%
Cc1cc(NC(=O)c2cc(-c3ccncc3)nc3c(C)cccc23)no1 | ? | 32µM* | -7% | 3.2µM* | -10%
CN(Cc1ccco1)c1cc(-c2ccoc2)ncn1 | 4% | -1% | -8% | 173% | -8%
Cn1c(=O)c(CCc2ccccc2)nc2cnc(OCc3ccccc3)nc21 | ? | 1µM* | 5% | -5% | 27%
CCCOC(=O)c1ccc(Oc2c(-c3ccc(OC)cc3O)n[nH]c2C)cc1 | / | -5% | -2% | 6% | -12%
c1ccc(CCc2nn3c(C4COc5ccccc5O4)nnc3s2)cc1 (stereo not drawn) | ? | 16µM* | -6% | -11% | 2%
COc1ccccc1OCc1nc(C#N)c(N2CC(C)CC(C)C2)o1 (stereo not drawn) | ? | 13µM* | -8% | 17% | ?
COc1ccc(Cc2nnc(SCC(=O)c3ccc(OC)cc3)o2)cc1 | ? | 32µM* | -1% | 19% | 7%
CC(C)=NOC[C@@H](C)[C@H](OCc1ccccc1)C(C)C | -7%[11.4 µM] | 2%[11.4 µM] | / | / | /
OC[C@@H]1CCC[C@H](n2cnc3c(=S)nc[nH]c32)O1 | 4%[11.4 µM] | 5%[11.4 µM] | -7%[11.4 µM] | 0%[11.4 µM] | -2%[11 µM]
c1ccc(Nc2cc(-c3ccoc3)ncn2)cc1 | -1% | 6% | -10% | ? | -30%
CC(C)(C)N1C(=O)[C@@H]2[C@H]3C(=CC[C@H]2C1=O)C(=O)[C@H]1O[C@H]1[C@H]3O | / | 8%[11.4 µM] | / | / | /
Cc1onc(-c2c(Cl)cccc2Cl)c1C(=O)N[C@H]1C(=O)N2[C@H]1SC(C)(C)[C@H]2C(=O)O | -17%[25.6 µM] | 27%[25.6 µM] | -3%[25.6 µM] | 1%[25.6 µM] | -1%[26 µM]

Source: PubChem BioAssay
